# High-throughput results: PubChem BioAssay, National Center for Advancing Translational Sciences (NCATS)
# An excerpt weighted towards active compounds, which were near 0.33% of everything screened.
# Pin1 inh: qHTS Assay to Find Inhibitors of Pin1; Peptidyl-prolyl cis-trans isomerase NIMA-interacting 1 (Homo sapiens), Q13526; Pin1 FP peptide displacement, HiFluor488, 10 min; Potency, µM (top dose mostly 115 µM), inactives show at the top dose activity, negative = inhibition, hits mostly inhibitors; actives 0.009% (n = 390,000); AID 504891, 2011; active = well fitted inhibition curve with a large enough effect in the polarisation, with a control signal flat, not every such curve was filed as active; inconclusive = small, poorly fitted or top-dose-only effect, or effect the other way, or a change in a side signal; inactive = no such curve, though single readings can be large or run the other way; the % refers to the polarisation; note: potency is the fitted concentration of half-maximal effect; % is set by controls: 0 for no effect and ±100 for the full control effect
# Tb PGK inh: qHTS Assay to Find Inhibitors of Phosphoglycerate Kinase; PGK/GAPDH coupled, Kinase-Glo luminescence, 60 min; AID 602233, 2012; Potency, µM (doses to about 57.5 µM), for inactives: at the top dose activity change, negative = inhibition, usual class: inhibitors; actives 0.043% (n = 380,000); note: potency is the fitted concentration of half-maximal effect; % is set by controls: 0 for no effect and ±100 for the full control effect; nearly all actives have a fitted effect of over 60% in size
#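 Recombinant glycosomal PGK reaction used 1,3-bisphosphoglycerate generated in-well by GAPDH (100nM final) in 100mM TEA pH 7.6, 5mM MgCl2, 0.01% Tween-20. After 60 minutes at room temperature, ATP was read by Kinase-Glo Plus luminescence end-point.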
# mIDH1 inhibitor: qHTS for Inhibitors of mutant isocitrate dehydrogenase 1 (IDH1): qHTS; actives 0.093% (n = 390,000); Potency, µM (doses to about 76.6 µM), inactives show at the top dose activity change, negative = inhibition, most hits filed as inhibitors; IDH1-R132H enzyme, NADPH consumption, diaphorase/resazurin fluorescence; note: potency is the fitted concentration of half-maximal effect; % is set by controls: 0 for no effect and ±100 for the full control effect; nearly all actives have a fitted effect of over 65% in size
#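 IDH1-R132H (0.5 ug/mL dispensed) in pH 7.5 Tris buffer was preincubated 30 min with compound, then given a substrate mix of 0.016 mM NADPH and 2 mM alpha-KG for 80 min at room temperature; remaining NADPH was read by diaphorase/resazurin fluorescence.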
# GLS inh: qHTS for Inhibitors of Glutaminase (GLS) | actives 0.21% (n = 410,000) | Potency, µM (top dose mostly 45.5 µM), without a hit: top-dose activity change, negative = inhibition, usual class: inhibitors | GLS enzymatic activity, qHTS titration | Glutaminase kidney isoform, mitochondrial (Homo sapiens), O94925; note: potency is the fitted concentration of half-maximal effect; % is set by controls: 0 for no effect and ±100 for the full control effect
# Target sequence (O94925 whole entry, looked up, canonical isoform): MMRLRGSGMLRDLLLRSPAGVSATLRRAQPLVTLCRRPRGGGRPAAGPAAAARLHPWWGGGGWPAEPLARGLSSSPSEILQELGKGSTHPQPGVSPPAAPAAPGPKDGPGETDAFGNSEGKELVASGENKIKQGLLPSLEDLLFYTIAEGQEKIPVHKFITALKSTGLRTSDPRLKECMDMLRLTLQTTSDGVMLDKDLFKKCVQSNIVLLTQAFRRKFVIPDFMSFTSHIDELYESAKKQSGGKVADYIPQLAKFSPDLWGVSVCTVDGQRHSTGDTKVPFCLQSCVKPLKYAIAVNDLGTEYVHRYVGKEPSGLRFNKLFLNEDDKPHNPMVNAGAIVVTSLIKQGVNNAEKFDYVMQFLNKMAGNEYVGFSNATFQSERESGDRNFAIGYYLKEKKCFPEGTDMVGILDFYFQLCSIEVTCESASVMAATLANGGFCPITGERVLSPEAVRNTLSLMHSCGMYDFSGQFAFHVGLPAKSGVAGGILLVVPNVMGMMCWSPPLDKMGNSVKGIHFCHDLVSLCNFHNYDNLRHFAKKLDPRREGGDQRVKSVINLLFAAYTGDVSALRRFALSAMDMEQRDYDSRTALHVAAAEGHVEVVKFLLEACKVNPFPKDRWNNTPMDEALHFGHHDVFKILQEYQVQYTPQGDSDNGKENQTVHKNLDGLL
#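 Assay buffer: 45 mM KH2PO4 pH 8.2, 0.02% Tween-20. hKGA acts on L-glutamine (1 mM solution added); product glutamate is reported by an oxidase/peroxidase Amplex Red coupling, with fluorescence taken at baseline and 30 min.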
# Resorufin autofl: qHTS for Inhibitors of mutant isocitrate dehydrogenase 1 (IDH1): Cherrypicks Autofluorescence Interference; shares compounds with mIDH1 inhibitor; Resorufin detection reagent fluorescence interference, cell-free; inhibition of signal, % at 51.2 µM; 750 tested, under 10 active; AID 623980, 2012;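 note: 0% = wells with normal resorufin and full inhibition = wells lacking resorufin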
# WT IDH1 inh: qHTS for Inhibitors of mutant isocitrate dehydrogenase 1 (IDH1): Cherrypicks in WT IDH1. AID 623995, 2012. WT IDH1 enzyme, NADPH diaphorase/resazurin fluorescence. actives 9% (n = 750). shares compounds with mIDH1 inhibitor. Potency, µM (highest dose often 115 µM), for the others: at the highest dose activity change, negative = inhibition, actives largely listed as inhibitors;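 note: potency is the fitted concentration of half-maximal effect; 0% = full WT IDH1 enzyme control and full inhibition = no enzyme wells; nearly all actives have a fitted effect of over 55% in size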
# mIDH1 confirm: qHTS for Inhibitors of mutant isocitrate dehydrogenase 1 (IDH1): Confirmation of Cherrypicks; shares compounds with mIDH1 inhibitor; IDH1 R132H enzyme, NADPH diaphorase/resazurin fluorescence; Potency, µM (doses to about 76.6 µM), without a hit: top-dose activity change, negative = inhibition, usual class: inhibitors; actives 83% (n = 750); note: potency is the fitted concentration of half-maximal effect; nearly all actives have a fitted effect of over 50% in size
# The depositor's hits bear a star; i = inactive; ? = inconclusive; · = no result shown. Unless noted, calls come from the whole dose curve; as a rule, active = well fitted curve in the direction sought with a large enough effect; inconclusive = small, poorly fitted or top-dose-only effect, or another doubt; inactive = no such curve, though single readings can be large; an effect the other way counts as inactive or inconclusive.
SMILES,Pin1 inh,Tb PGK inh,mIDH1 inhibitor,GLS inh,Resorufin autofl,WT IDH1 inh,mIDH1 confirm
COc1ccc(S(=O)(=O)Nc2cccc(F)c2)cc1C,-4%,-2%,-4%,8%,·,·,·
NC(=O)CSc1nc2c(c(=O)n1-c1ccccc1)C1(CCCCC1)Cc1ccccc1-2,9%,-8%,52µM*,5%,-2,0%,25µM*
COc1ccc(C2c3c(n(C)c4ccccc34)C(=O)N2CC(=O)Nc2c(C)cc(C)cc2C)cc1 (stereo not given),12%,-8%,?,-2%,-4,-10%,?
COc1ccc(OC)c(N(C(=O)c2snc(C(N)=O)c2N)C(C(=O)NCc2ccccc2)c2ccc(O)cc2)c1 (stereo not given),6%,-1%,?,1%,2,0%,22µM*
CNC(=O)c1ccc(Nc2nnc(-c3ccc(O)cc3)c3ccccc23)cc1,?,i,13%,?,·,·,·
CC(C)(C)c1ccc(Nc2nc(C#N)nc(NC3CCCC3)n2)cc1,0%,·,·,·,·,·,·
Cc1oc2c(C)c3oc(=O)c(CCC(=O)O)c(C)c3cc2c1-c1ccccc1,?,-7%,23µM*,26%,0,50µM*,13µM*
CC(=O)c1cccc(OCC(=O)N(C)CC(=O)NCc2ccco2)c1,·,14µM*,1%,13µM*,·,·,·
COC(=O)C1=CC(C(=O)c2cccs2)=NN(c2ccc(OC)cc2)C1C(=O)OC (stereo not given),?,4%,?,-1%,2,1%,-4%
CCCCCC(=O)N1CC2(CC(c3cccc(NC(=O)[C@@H]4CCC(=O)N4)c3)=NO2)C[C@@H]1C(N)=O (stereo not given in full),-6%,i,20%,-1%,·,·,·
O=C(O)CCn1c(=O)n(CCC(=O)O)c(=O)n(CCC(=O)O)c1=O,3%,-6%,?,6%,3,5%,-4%
Oc1ccccc1N=Cc1sc2ccccc2c1Cl,41%,0%,7%,22%,·,·,·
O=C1CCc2cc(S(=O)(=O)Nc3cccc(B(O)O)c3)ccc2N1,-3%,·,·,·,·,·,·
CSCC[C@H](NC(=O)[C@@H](Cc1ccc(O[S+](=O)([O-])O)cc1)NC(=O)[C@H](N)CC(=O)O)C(=O)NCC(=O)N[C@@H](Cc1c[nH]c2ccccc12)C(=O)N[C@H](CCSC)C(=O)N[C@H](CC(=O)O)C(=O)N[C@@H](Cc1ccccc1)C(N)=O,·,·,·,-14%,·,·,·
O=C1CCSC2(C(=O)N(Cc3ccc(F)cc3)c3ccccc32)N1c1ccc(Cl)cc1 (stereo not given),1%,11%,?,-4%,-8,-15%,20µM*
CC(=O)C1=C(c2ccccc2)N(C(C)=O)n2c(C)nnc2S1,-8%,-13%,29µM*,-10%,-6,-130%,6.3µM*
Cc1ccc(Nc2nn3c(=O)c4ccccc4nc3s2)cc1C,4%,·,·,·,·,·,·
Cn1nnnc1SCC1=C(C(=O)O)N2C(=O)[C@@H](NC(=O)[C@H](O)c3ccccc3)[C@H]2SC1,3.2µM*,?,-1%,10µM*,·,·,·
COc1ccc(CN(Cc2ccccc2)C(=O)c2ccccc2)cc1COc1ccc(NC(C)=O)cc1,18%,·,·,·,·,·,·
Cc1ccc(Sc2ccc(NC(=O)CCl)cc2)cc1C,2%,i,?,-4%,-2,?,40µM*
NS(=O)(=O)c1ccc(N2N=C(c3ccc(Br)cc3)CC2c2ccc(F)cc2)cc1 (stereo not given),?,-10%,?,0%,0,2%,?
CC1=C(C#N)c2nc(N)c(C#N)c(C)c2/C1=C\c1ccc(-c2ccccc2C(=O)O)o1,·,-29%,?,-14%,-1,25µM*,35µM*
O=C1NC(=S)S/C1=C\c1ccc(SCc2ccccc2)o1,?,?,-4%,?,·,·,·
COc1cc(C2c3c(-c4ccc(C)cc4)n[nH]c3C(=O)N2c2ccc(F)cc2)ccc1O (stereo not given),3%,2%,?,6%,-2,-6%,25µM*
COc1ccc(C2c3c(nc(CCCc4ccccc4)[nH]c3=O)Oc3ccc4ccccc4c32)cc1OC (stereo not given),57%,·,·,·,·,·,·
SMILES,Pin1 inh,Tb PGK inh,mIDH1 inhibitor,GLS inh,Resorufin autofl,WT IDH1 inh,mIDH1 confirm
CN1CCN(c2cccc(Nc3nn4c(=O)c5ccc(Br)cc5nc4s3)c2)CC1,3%,·,·,·,·,·,·
CC(c1ccco1)N(C)c1ncnc2ccc(-c3ccc4c(c3)OCO4)cc12 (stereo not given),1%,·,·,·,·,·,·
CCN(CC)c1ccc(NC(=O)c2ccccn2)cc1S(=O)(=O)Nc1ccccc1OC,25%,-1%,10%,-5%,·,·,·
N=c1c2c(ccn1-c1ccccc1)Oc1ccc3ccccc3c1C2c1ccccc1 (stereo not given),42%,·,·,·,·,·,·
Cc1ccc(C)c(Sc2ccc(NC(=O)CCl)cc2)c1,1%,i,?,-4%,-6,-27%,40µM*
N#CC(C#N)=C1C(=O)N(CCN2CCOCC2)c2ccccc21,7%,2%,?,0%,4,17%,45µM*
CC(C)c1ccc(NC2CCCN(C(=O)c3ccc(N4CCOCC4)cc3)C2)cc1 (stereo not given),0%,-9%,45µM*,-7%,-9,-4%,20µM*
Nc1nc(Nc2cccc(F)c2)nc(NCc2ccco2)c1[N+](=O)[O-],4%,i,?,3%,-5,4%,32µM*
COc1ccc(S(=O)(=O)N=Nc2c(O)[nH]c3ccccc23)cc1,1%,-8%,52µM*,-7%,-1,143%,?
NNC(=O)c1csc(CS(=O)(=O)c2ccc(Cl)cc2)n1,0%,5%,5%,-2%,·,·,·
Cn1nnnc1Sc1ncnc2scc(-c3cccc(C#N)c3)c12,4%,·,·,·,·,·,·
